Assay outcomes from PubChem.
Sampled rows, rich in hits. Any-hit rate of the full collection: about 3.4%.
PP1 inh: PP1-alpha phosphatase inhibitors, primary screen, counter-screen for PP5 inhibitor project, biochemical, fluorescence, OMFP substrate, single point. Serine/threonine-protein phosphatase PP1-alpha catalytic subunit (Homo sapiens), P62136. purified PP1alpha. inhibition, % at 6.7 µM. hit rate 0.9% among 320,000. AID 2235, 2010;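 active = inhibition above the mean inhibition of all tested compounds plus 3 SD, computed separately for each screening campaign, cut at about 15% in these data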
PAFAH1B2 FP inh: PAFAH1B2 enzyme inhibitors, primary screen, biochemical, fluorescence polarization, human; Platelet-activating factor acetylhydrolase IB subunit alpha2 (Homo sapiens), P68402; hit rate 1.2% among 340,000; inhibition, % at 3.39 µM; AID 492953, 2010; recombinant PAFAH1B2, FP-rhodamine activity probe;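 active = inhibition above the mean of all tested compounds plus 3 SD, cut at about 24% in these data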
PAFAH2 FP inh: PAFAH2 enzyme inhibitors, primary screen, biochemical, fluorescence polarization, human. Platelet-activating factor acetylhydrolase 2, cytoplasmic (Homo sapiens), Q99487. recombinant PAFAH2, FP-rhodamine activity probe. inhibition, % at 3.39 µM. hit rate 0.99% among 340,000. AID 492956, 2010;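 active = inhibition above the mean over all tested compounds plus 3 SD, cut at about 30% in these data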;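 note: inhibitors block probe labeling of enzyme so polarization drops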
PP5 primary: PP5 phosphatase inhibitors, primary screen, biochemical, fluorescence | Serine/threonine-protein phosphatase 5 (Homo sapiens), P53041 | purified PP5c, OMFP substrate fluorescence | inhibition, % at 6.7 µM | hit rate 0.18% among 320,000 | AID 1987, 2009;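 active = inhibition above the campaign's mean inhibition across all tested compounds plus 3 SD, cut at about 9.5% in these data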
pPAFAH FP inh: pPAFAH enzyme inhibitors, primary screen, biochemical, fluorescence polarization, human; Platelet-activating factor acetylhydrolase (Homo sapiens), Q13093; recombinant pPAFAH, FP-rhodamine probe fluorescence polarization; inhibition, % at 3.39 µM; hit rate 1.5% among 330,000; AID 463082, 2010;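 active = inhibition above the mean inhibition across the screen plus 3 SD, cut at about 25% in these data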;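 note: inhibitors block binding of the rhodamine activity-based probe so polarization drops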
Target sequence (Q13093 whole entry, looked up): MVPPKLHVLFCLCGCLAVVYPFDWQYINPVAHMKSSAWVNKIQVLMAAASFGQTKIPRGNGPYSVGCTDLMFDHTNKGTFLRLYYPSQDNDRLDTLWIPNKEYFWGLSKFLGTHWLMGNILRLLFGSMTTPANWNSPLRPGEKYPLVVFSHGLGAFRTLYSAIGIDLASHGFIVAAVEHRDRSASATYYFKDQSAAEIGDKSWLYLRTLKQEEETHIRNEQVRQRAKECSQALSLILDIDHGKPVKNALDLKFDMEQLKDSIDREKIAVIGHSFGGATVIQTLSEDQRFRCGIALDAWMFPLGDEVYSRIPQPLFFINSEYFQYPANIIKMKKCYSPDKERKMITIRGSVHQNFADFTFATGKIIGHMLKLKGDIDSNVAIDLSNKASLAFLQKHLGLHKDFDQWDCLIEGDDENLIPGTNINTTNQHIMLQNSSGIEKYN
PAFAH1B3 inh: PAFAH1B3 enzyme inhibitors, primary screen, biochemical, fluorescence polarization, human. inhibition, % at 3.39 µM. Platelet-activating factor acetylhydrolase IB subunit alpha1 (Homo sapiens), Q15102. recombinant PAFAH1B3, FP-rhodamine probe. hit rate 0.28% among 340,000;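 active = inhibition above the screen-wide average of all tested compounds plus 3 SD, cut at about 25% in these data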
Target sequence (Q15102 whole entry, looked up): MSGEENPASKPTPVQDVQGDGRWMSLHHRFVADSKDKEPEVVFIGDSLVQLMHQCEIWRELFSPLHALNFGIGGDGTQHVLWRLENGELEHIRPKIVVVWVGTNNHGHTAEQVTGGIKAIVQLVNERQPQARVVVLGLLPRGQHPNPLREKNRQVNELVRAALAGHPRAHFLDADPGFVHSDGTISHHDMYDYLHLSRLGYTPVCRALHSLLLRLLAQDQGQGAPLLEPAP
PP1 inh confirm: PP1 phosphatase inhibitors, confirmation, biochemical, fluorescence, OMFP substrate, triplicate; inhibition, % at 6.7 µM; AID 2358, 2010; hit rate 52% among 1,900; purified PP1alpha; shares compounds with PP1 inh;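 active = mean PP1 inhibition above a set limit taken from the earlier primary screen, cut at about 15% in these data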
PP5 counter: PP5 phosphatase inhibition by PP1 hits, confirmation, counter-screen for PP1 inhibitor project, biochemical, fluorescence, triplicate; shares compounds with PP1 inh; purified PP5c, OMFP fluorescence; inhibition, % at 6.7 µM; hit rate 4% among 1,900;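 active = mean PP5 inhibition over triplicate wells above about 9.5% taken from the earlier PP1 screen, limit read from the data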
Numbers stand for hits; n = inactive; x = no result given.

SMILES	PP1 inh	PAFAH1B2 FP inh	PAFAH2 FP inh	PP5 primary	pPAFAH FP inh	PAFAH1B3 inh	PP1 inh confirm	PP5 counter
N#Cc1ccc(S(=O)(=O)N2CCC(C(=O)N3CCN(Cc4ccc5c(c4)OCO5)CC3)CC2)cc1	n	n	n	n	n	n	x	x
CCN(CC)S(=O)(=O)c1ccc(NC(=O)Nc2cccc(C(F)(F)F)c2)cc1	n	n	n	n	n	n	x	x
Cc1cc(C)c2nc(NNC(=O)c3ccc(S(=O)(=O)N4CCc5ccccc5C4)cc3)sc2c1	22	n	n	n	n	n	27	n
COCCCN(CC(=O)O)S(=O)(=O)c1cccc(Cl)c1	n	n	n	n	n	n	x	x
O=C(CN1C(=O)/C(=C/c2ccc(Cl)cc2)SC1=S)NC1C=CS(=O)(=O)C1 (stereo not drawn)	n	n	n	n	n	n	x	x
COc1ccc2c(Cl)c(C(=O)NCCCn3ccnc3)sc2c1Cl	18.4	n	n	n	n	n	n	n
COc1cc(NC(=O)COc2ccccc2[N+](=O)[O-])ccc1NC(=O)c1ccco1	20	n	n	n	n	n	19	n
Cc1cccc(OCCOC(=O)CN2C(=O)NC3(CCCC3)C2=O)c1	n	n	n	n	n	n	x	x
COc1ccc(/C=N/Nc2cc(C)nc3ccc(Br)cc23)cc1	22.1	n	n	n	n	n	n	n
Cc1cc(-c2nnc3n2N=C(c2ccc(-c4ccccc4)cc2)CS3)n[nH]1	34.3	n	n	n	n	n	22.6	n
Cc1[nH][nH]c(=O)c1C(c1c(C)[nH][nH]c1=O)c1cn(Cc2ccc(Cl)c(Cl)c2)c2ccccc12	18.1	n	n	n	n	n	17.3	24.2
COc1cccc(CNC(=O)C2CCCN(S(=O)(=O)c3cccc4nonc34)C2)c1 (stereo not drawn)	n	n	n	n	n	n	x	x
Cc1cc(C(=O)N2CCCC(Nc3ccc(C(C)C)cc3)C2)nn1C (stereo not drawn)	47.3	n	n	n	n	n	n	n
CCOC(=O)c1cnc(-n2nc(C)cc2C)nc1NCCc1ccccc1	57	n	n	n	n	n	51	n
Cc1c(CNC(=O)C2CC2)c(-n2cccc2)n(Cc2ccccc2)c1C	n	n	n	n	n	n	x	x
NS(=O)(=O)c1ccc(NC(=O)COC(=O)Cc2ccc(Cl)cc2)cc1	n	n	n	n	n	n	x	x
Cc1ccc(C)n1NC(=O)c1ccccc1[N+](=O)[O-]	n	n	n	n	n	n	x	x
Cc1ccc(C(=O)c2c3ccc(C(F)(F)F)cc3[n+]([O-])n2CCC(N)=O)cc1	n	n	n	n	n	n	x	x
Oc1c(C(Nc2cccc(C(F)(F)F)c2)c2ccncc2)ccc2cccnc12 (stereo not drawn)	18.2	n	n	n	n	n	n	n
Cc1cccc(OCCn2c(NC(=O)c3ccco3)nc3ccccc32)c1	19.5	n	n	n	n	n	n	n
COc1ccccc1CC(=O)NC12CC3CC(CC(C3)C1)C2	n	n	n	n	n	n	x	x
CC(=O)c1ccc(NC(=S)NC(=O)/C=C/c2ccco2)cc1	23	n	n	n	n	n	29	n
Cc1[nH]n(-c2ccccc2)c(=O)c1/C=N/NC(=O)c1ccc(O)cc1O	n	n	n	n	n	n	x	x
O=C(/C=C/c1ccco1)NC(=S)Nc1cccc(-c2nc3ccccc3s2)c1	24	n	n	n	n	n	n	n
CCn1cc(CCCC(=O)NCc2cccnc2)c2ccccc21	x	n	n	x	x	n	x	x
SMILES	PP1 inh	PAFAH1B2 FP inh	PAFAH2 FP inh	PP5 primary	pPAFAH FP inh	PAFAH1B3 inh	PP1 inh confirm	PP5 counter
O=C(NNC(=O)C1CCN(S(=O)(=O)c2ccc(Cl)cc2)CC1)c1ccc(S(=O)(=O)N2CCCCC2)cc1	n	n	n	n	n	n	x	x
CCOC(=O)c1[nH]nc(C(=O)c2ccc(Br)cc2)c1O	31.1	n	n	n	n	n	30.4	n
O=C1Nc2ccccc2N2CCCC12 (stereo not drawn)	21.5	x	x	n	n	x	n	49.2
CC(C)(C)NC(=O)N1CCN(c2nc(-c3ccccc3)ns2)CC1	52.7	n	n	n	n	n	n	n
N#C/C(=C\c1cc(Br)ccc1F)C(=O)NC1CC1	n	n	n	n	n	n	x	x
CCOC(=O)c1sc(N2C(=O)C(O)=C(C(=O)c3ccc(C)o3)C2c2cccc([N+](=O)[O-])c2)nc1C (stereo not drawn)	35	n	47	n	n	n	21	n
CCOC(=O)c1ccc(N2C(=O)c3n[nH]c(-c4ccco4)c3C2c2cccc([N+](=O)[O-])c2)cc1 (stereo not drawn)	n	n	n	n	n	n	x	x
CCOCCCNC(=O)c1ccc(CS(=O)(=O)Cc2cccc(C)c2)o1	n	n	n	n	n	n	x	x
CC(C)c1ccc(/C=C2\SC(=O)N(CC(=O)NC3C=CS(=O)(=O)C3)C2=O)cc1 (stereo not drawn)	28.4	n	n	n	n	n	32.5	n
Cc1nc(-c2ccccn2)nc(SCC(=O)c2ccc(F)cc2)c1Cl	27	n	n	n	n	n	41	n
CCCC(=O)NC(c1ccc(C)cc1)c1ccc2cccnc2c1O (stereo not drawn)	23	n	n	n	n	n	18	n
O=C1CCCc2oc3c(cc(NS(=O)(=O)c4ccc5c6c(cccc46)C(=O)N5)c4ccccc43)c21	19.6	n	n	n	n	n	n	n
